# Tests used:
# [1] = biological target: T1, Aspartate--tRNA(Asp/Asn) ligase (Mycobacterium tuberculosis (strain ATCC 25618 / H37Rv)) (UniProt P9WFW3); assay: Assay for Asp RNA synthetase-1 from Mycobacterium tuberculosis; format: functional; parameters: scale not given: direction of the effect not stated beside the values; conditions: 30 µM; note: in the data most compounds retested in dose-response had high values
# T1 sequence (whole entry): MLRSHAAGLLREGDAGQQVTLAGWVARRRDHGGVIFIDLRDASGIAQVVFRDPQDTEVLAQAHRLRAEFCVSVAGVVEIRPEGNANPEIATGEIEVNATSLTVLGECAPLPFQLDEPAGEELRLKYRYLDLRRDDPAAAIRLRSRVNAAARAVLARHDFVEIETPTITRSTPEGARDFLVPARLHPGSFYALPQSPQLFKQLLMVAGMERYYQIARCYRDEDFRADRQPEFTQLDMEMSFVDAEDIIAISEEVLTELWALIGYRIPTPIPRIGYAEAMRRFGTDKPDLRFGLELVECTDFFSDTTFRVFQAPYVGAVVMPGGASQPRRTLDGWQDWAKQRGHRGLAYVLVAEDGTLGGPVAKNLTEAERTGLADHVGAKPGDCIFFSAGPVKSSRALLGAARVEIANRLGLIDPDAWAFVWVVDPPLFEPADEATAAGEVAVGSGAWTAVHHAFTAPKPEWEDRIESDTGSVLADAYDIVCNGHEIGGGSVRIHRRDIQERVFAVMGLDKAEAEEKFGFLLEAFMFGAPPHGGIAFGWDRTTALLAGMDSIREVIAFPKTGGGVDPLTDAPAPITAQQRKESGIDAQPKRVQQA
# [2] = biological target: Shiga toxin 2 (Escherichia coli O157:H7) (UniProt P09385+P09386); assay: E. coli 0.157:H7 Shiga Toxin SOP - stx2 screening assay; format: functional; parameters: scale not given: direction of the effect not stated beside the values; conditions: 30 µM
smiles,measurement,setting,value
CCc1nc(CN(C)C2CCN(Cc3cnc(C)cn3)C2)no1 (stereo unspecified),Percent Effect,[1],1.14%
same,Percent Effect,[2],-48.2%
CCCS(=O)(=O)Nc1ccc2c(c1)OCC(C)(C)C(=O)N2C,Percent Effect,[1],-4.25%
same,Percent Effect,[2],-2.5%
Cc1cnc(CN(C)C2CCN(Cc3ccccc3C#N)C2)o1 (stereo unspecified),Percent Effect,[1],-4.54%
same,Percent Effect,[2],-34.4%
CCc1csc(CCNC(=O)C2CC(=O)N(C(C)C)C2)n1 (stereo unspecified),Percent Effect,[1],-1.9%
same,Percent Effect,[2],-30.4%
O=C(O)C1(Cc2cccc(-c3ccc(F)c(F)c3)c2)CCOCC1,Percent Effect,[1],4.93%
same,Percent Effect,[2],7.92%
CC(C)(C)c1nnc(CN2CCOC(Cn3cncn3)C2)o1 (stereo unspecified),Percent Effect,[1],0.0111%
same,Percent Effect,[2],8.96%
COCCN1CCCC(O)(CN2CCN(c3ncccc3C)CC2)C1=O (stereo unspecified),Percent Effect,[1],5.57%
same,Percent Effect,[2],-7.55%
NC(=O)c1cccc(CC2CCN(C(=O)CO)C2)c1 (stereo unspecified),Percent Effect,[1],3.02%
same,Percent Effect,[2],-19.3%
Cc1nc(C)n(CC2CN(CCCOc3ccccc3C)CCO2)n1 (stereo unspecified),Percent Effect,[1],1.31%
same,Percent Effect,[2],4.82%
O=C(NCc1ccco1)[C@H]1C[C@H]2OCC[C@H]2N(C(=O)c2ccncc2)C1,Percent Effect,[1],4.89%
same,Percent Effect,[2],8.77%
CCc1n[nH]c(C2CN(C(=O)Cn3ccccc3=O)CCO2)n1 (stereo unspecified),Percent Effect,[1],0.8%
same,Percent Effect,[2],-58%
CCS(=O)(=O)c1ccccc1N1CCC(NC(=O)c2ccc[nH]2)CC1,Percent Effect,[1],-2.04%
same,Percent Effect,[2],9.33%
Cc1[nH]ccc1C(=O)Nc1cccc(CN2CCC(O)CC2)c1,Percent Effect,[1],0.958%
same,Percent Effect,[2],-28.9%
Cc1ccc(CNS(=O)(=O)CC2=NC(=O)n3cccc3C2=O)cc1,Percent Effect,[1],3.72%
same,Percent Effect,[2],4.1%
CCOc1ccccc1CSc1nnc(CC2CCS(=O)(=O)C2)n1C (stereo unspecified),Percent Effect,[1],4.33%
same,Percent Effect,[2],4.92%
CN(Cc1cccc(F)c1)C(=O)CN1CCCC1CCc1ccccc1 (stereo unspecified),Percent Effect,[1],-1.52%
same,Percent Effect,[2],-33.4%
O=C(CN1CCCC(Cn2cncn2)C1)NCc1ccco1 (stereo unspecified),Percent Effect,[1],-4.69%
same,Percent Effect,[2],14.2%
CN(CC(=O)Nc1ccc(Br)cn1)C(=O)Cc1ccc(O)cc1,Percent Effect,[1],-5.92%
same,Percent Effect,[2],17.8%
O=C1CC(c2ccncc2)c2c(c(C(=O)O)cn2-c2ccc(F)cc2)N1 (stereo unspecified),Percent Effect,[1],2.32%
same,Percent Effect,[2],-17.3%
Cc1ccccc1C1(CNC(=O)NCCc2nnc3n2CCC3)CC1,Percent Effect,[1],-1.38%
same,Percent Effect,[2],-0.461%
CCN(Cc1ccc2c(c1)OCCO2)C(=O)NCc1nc(C)cs1,Percent Effect,[1],-0.519%
same,Percent Effect,[2],28.5%
O=C(Cc1noc2ccccc12)N1CCCC1c1noc(C2CC2)n1 (stereo unspecified),Percent Effect,[1],-3.11%
same,Percent Effect,[2],8.27%
CC(C)NC(=O)N1CCC2(COCc3cnc(-c4cccnc4)nc32)C1 (stereo unspecified),Percent Effect,[1],-2.8%
same,Percent Effect,[2],2.56%
